Measured values as given in ChEMBL document CHEMBL3433997, “St. Jude Leishmania screening dataset” (2016).

Legend:
Assay type in all cases: functional
[1] = target: Solute carrier family 2, facilitated glucose transporter member 1 (Homo sapiens) (UniProt P11166); experiment: ST_JUDE_LEISH: Cytotoxicity at 2uM final concentration against transgenic Leishmania Mexicana promastigotes LmGLUT1 that are glucose transport deficient and complemented with the human glucose transporter GLUT1. Activity is measured by DNA content using SYBR green in vitro
[2] = target: Hexose transporter 1 (Plasmodium falciparum) (UniProt O97467); experiment: ST_JUDE_LEISH: Cytotoxicity at 2uM final concentration against transgenic Leishmania Mexicana promastigotes LmPfHT that are glucose transport deficient and complemented with the Plasmodium falciparum hexose transporter. Activity is measured by DNA content using SYBR green in vitro
[3] = target: Glucose transporter (Leishmania mexicana) (UniProt O61059); experiment: ST_JUDE_LEISH: Cytotoxicity at 2uM final concentration against transgenic Leishmania Mexicana promastigotes LmGT2 that are glucose transport deficient and complemented with the L. Mexicana glucose transporter 2. Activity is measured by DNA content using SYBR green in vitro

Chain of Solute carrier family 2, facilitated glucose transporter member 1 (Homo sapiens) (P11166 whole entry): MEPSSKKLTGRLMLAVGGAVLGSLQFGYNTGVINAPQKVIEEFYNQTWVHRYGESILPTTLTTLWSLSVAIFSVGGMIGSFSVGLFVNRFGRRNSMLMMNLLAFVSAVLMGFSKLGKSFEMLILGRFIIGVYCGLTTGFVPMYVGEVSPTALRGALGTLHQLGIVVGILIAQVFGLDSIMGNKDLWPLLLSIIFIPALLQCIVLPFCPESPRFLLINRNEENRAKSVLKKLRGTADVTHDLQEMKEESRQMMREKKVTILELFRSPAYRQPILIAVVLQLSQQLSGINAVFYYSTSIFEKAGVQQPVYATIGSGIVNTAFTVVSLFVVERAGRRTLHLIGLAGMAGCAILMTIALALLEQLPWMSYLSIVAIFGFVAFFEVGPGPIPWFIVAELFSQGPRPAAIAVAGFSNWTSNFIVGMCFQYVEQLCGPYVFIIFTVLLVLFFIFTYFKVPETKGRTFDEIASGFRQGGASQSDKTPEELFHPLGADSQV

COc1c(CN2CCOCC2)cccc1-c1cc2c(-c3ccc(C(=O)O)c(C(C)C)c3)ccnc2[nH]1
inhibition [1]: 4.23%
inhibition [2]: 3.17%
inhibition [3]: 3.15%

Cc1cccc2nc(-c3cccc(-c4ccc(NC(=O)c5cccnc5)cc4)c3)[nH]c12
inhibition [1]: 3.18%
inhibition [2]: 4.09%
inhibition [3]: 2.31%

CC(C)c1ccc(CN2CCC(CNC(=O)c3cc(-c4cccc(C(F)(F)F)c4)cs3)C2)cc1 (stereo unspecified)
inhibition [1]: 1.18%
inhibition [2]: 1.74%
inhibition [3]: 3.79%

COc1ccc(NC(=O)C2c3ccccc3C(=O)N(C3CCCC3)C2c2cccs2)cc1OC (stereo unspecified)
inhibition [1]: 2.85%
inhibition [2]: 5.65%
inhibition [3]: 0.45%

CCN(CC)CCCSc1ccc(-c2ccc(SCCCN(CC)CC)cc2)cc1
inhibition [1]: 88.5%
inhibition [2]: 91.5%
inhibition [3]: 78.2%

COc1ccc(NC(=O)c2ccc(-c3nc(-c4cccc(C(F)(F)F)c4)cs3)cc2)cc1N1CCN(C)CC1
inhibition [1]: 0.87%
inhibition [2]: 1.59%
inhibition [3]: 2.01%

CCOc1ccccc1CCNCC1CCN(CC2CCCCC2)CC1
inhibition [1]: 1.97%
inhibition [2]: -2.9%
inhibition [3]: 2.88%

O=[N+]([O-])c1cccc(CNC2CCN(Cc3ccc(C(F)(F)F)cc3)CC2)c1
inhibition [1]: 2.18%
inhibition [2]: 2.08%
inhibition [3]: 3.71%

COc1ccc(Nc2ccnc3cc(Cl)ccc23)cc1OC
inhibition [1]: 10.1%
inhibition [2]: 10.7%
inhibition [3]: 7.28%

CCNc1cc(C(=O)N[C@@H](Cc2ccoc2)[C@H](O)CNC(C)CCCC(C)C)cc(N2CCCCS2(=O)=O)c1 (stereo partly specified)
inhibition [1]: 1.42%
inhibition [2]: 0.7%
inhibition [3]: 0.83%

N#Cc1cccc(NC(=O)Nc2cccc(-c3cccc(-c4nc5cc(C(F)(F)F)ccc5[nH]4)c3)c2)c1
inhibition [1]: 2.08%
inhibition [2]: 1.85%
inhibition [3]: 3.18%

COc1ccc(CNc2cc(C)nc3sc4c(c23)CCC2(C4)OCCO2)cc1
inhibition [1]: 1.79%
inhibition [2]: 1.85%
inhibition [3]: 0.47%

Cc1ccc(Cc2cnc(CN3CCCCC3)c(O)c2)cc1
inhibition [1]: -1.22%
inhibition [2]: -2.99%
inhibition [3]: 0.07%

NCc1ccc(CNCc2cccc(-c3ccc(-c4nc5ccccc5[nH]4)cc3)c2)cc1
inhibition [1]: 13.5%
inhibition [2]: 11.8%
inhibition [3]: 12.4%

Oc1c(CN2CCC(Cc3ccccc3)CC2)cc(Cl)c2cccnc12
inhibition [1]: 13.5%
inhibition [2]: 14%
inhibition [3]: 9.31%

CCCCN1C(=O)C2CC(=O)CC(C3CCCCC3)C2C1=O (stereo unspecified)
inhibition [1]: 0.97%
inhibition [2]: 0.42%
inhibition [3]: 2.77%

COc1cc(SC)c(Br)cc1-c1nc2ccncc2[nH]1
inhibition [1]: 3.09%
inhibition [2]: 2.12%
inhibition [3]: 4.52%
